Measurements from PubChem BioAssay (NCI).
Values joined by “and” are separate entries in the source; they are usually repeats but may differ in a detail not shown here. Identical values can stand only once. Compounds without any hit were thinned out: in the full panel of roughly 83,000, 20% have a hit.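 Treatment: one concentration, 48 hours, 96-well format. Scoring: percent growth, with anything below 10 considered active.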 Active and inactive are the calls of the source.

Tests used:
Assay in all cases: NCI-60 one-dose screen, 48 h (100 = growth as untreated, 0 = no growth, -100 = all killed)
NCI-H23 lung = tested on: NCI-H23 lung
NCI-H226 lung = tested on: NCI-H226 lung
NCI-H322M lung = tested on: NCI-H322M lung
HOP-62 NSCLC = tested on: HOP-62 NSCLC
NCI-H460 lung = tested on: NCI-H460 lung
HOP-92 NSCLC = tested on: HOP-92 NSCLC
NCI-H522 lung = tested on: NCI-H522 lung
A549/ATCC NSCLC = tested on: A549/ATCC NSCLC
786-0 renal = tested on: 786-0 renal
COLO 205 colon = tested on: COLO 205 colon
DU-145 prostate = tested on: DU-145 prostate
K-562 leukemia = tested on: K-562 leukemia
MALME-3M melanoma = tested on: MALME-3M melanoma
MDA-MB-231 breast = tested on: MDA-MB-231 breast
RXF 393 renal = tested on: RXF 393 renal
SF-268 CNS = tested on: SF-268 CNS
SF-295 CNS = tested on: SF-295 CNS
SF-539 CNS = tested on: SF-539 CNS
UACC-257 melanoma = tested on: UACC-257 melanoma
M14 melanoma = tested on: M14 melanoma

Measured: growth

Nc1nc2ncc(CNc3ccc(C(=O)N[C@@H](CCc4nn[nH]n4)C(=O)O)cc3)nc2c(=O)[nH]1
inactive: NCI-H23 lung; 10 µM unless noted 95.7% and 95.5% | NCI-H226 lung; 10 µM unless noted 98.7% and 93.8% | NCI-H322M lung; 10 µM unless noted 103% and 102% | HOP-62 NSCLC; 10 µM unless noted 103% and 92.1% | NCI-H460 lung; 10 µM unless noted 100% and 101% | HOP-92 NSCLC; 10 µM unless noted 93.4% and 78.5% | NCI-H522 lung; 10 µM unless noted 101% and 84.6% | A549/ATCC NSCLC; 10 µM unless noted 106% and 95.3% | 786-0 renal; 10 µM unless noted 106% and 109% | COLO 205 colon; 10 µM unless noted 107% and 110% | DU-145 prostate; 10 µM unless noted 99.4% and 110% | K-562 leukemia; 10 µM unless noted 90.7% | MALME-3M melanoma; 10 µM unless noted 96.9% and 104% | MDA-MB-231 breast; 10 µM unless noted 110% and 99.7% | RXF 393 renal; 10 µM unless noted 104% and 96.3% | SF-268 CNS; 10 µM unless noted 98% and 99.5% | SF-295 CNS; 10 µM unless noted 98.6% and 100% | SF-539 CNS; 10 µM unless noted 91% and 110% | UACC-257 melanoma; 10 µM unless noted 106% and 91.8% | M14 melanoma; 10 µM unless noted 88% and 98.6%

Cn1c(SSc2ccc(-c3cccnc3)n2C)ccc1-c1cccnc1
inactive: NCI-H23 lung; 10 µM unless noted 99.8% and 111% | NCI-H226 lung; 10 µM unless noted 108% and 105% | NCI-H322M lung; 10 µM unless noted 106% and 95.5% | HOP-62 NSCLC; 10 µM unless noted 117% and 118% | NCI-H460 lung; 10 µM unless noted 101% and 65.9% | HOP-92 NSCLC; 10 µM unless noted 79% and 101% | NCI-H522 lung; 10 µM unless noted 62% and 81.9% | A549/ATCC NSCLC; 10 µM unless noted 103% | 786-0 renal; 10 µM unless noted 120% and 112% | COLO 205 colon; 10 µM unless noted 116% and 102% | DU-145 prostate; 10 µM unless noted 115% and 107% | MALME-3M melanoma; 10 µM unless noted 102% and 105% | MDA-MB-231 breast; 10 µM unless noted 91.4% and 110% | RXF 393 renal; 10 µM unless noted 105% and 110% | SF-268 CNS; 10 µM unless noted 82.1% and 93.5% | SF-295 CNS; 10 µM unless noted 77.9% and 93.7% | SF-539 CNS; 10 µM unless noted 116% and 122% | UACC-257 melanoma; 10 µM unless noted 86.1% and 93.8% | M14 melanoma; 10 µM unless noted 101% and 98.4%
75.9% (inactive) and 7.91% (active): K-562 leukemia; 10 µM unless noted

O=[N+]([O-])c1ccc(Oc2ccccc2)cc1
inactive: NCI-H23 lung; 10 µM unless noted 95.7% and 105% | NCI-H226 lung; 10 µM unless noted 103% | NCI-H322M lung; 10 µM unless noted 104% and 111% | HOP-62 NSCLC; 10 µM unless noted 106% and 95.9% | NCI-H460 lung; 10 µM unless noted 103% and 102% | HOP-92 NSCLC; 10 µM unless noted 48.8% and 77.1% | NCI-H522 lung; 10 µM unless noted 108% and 103% | A549/ATCC NSCLC; 10 µM unless noted 104% and 89.5% | 786-0 renal; 10 µM unless noted 103% and 106% | COLO 205 colon; 10 µM unless noted 109% and 110% | DU-145 prostate; 10 µM unless noted 117% and 127% | K-562 leukemia; 10 µM unless noted 118% and 123% | MALME-3M melanoma; 10 µM unless noted 106% and 124% | MDA-MB-231 breast; 10 µM unless noted 109% and 136% | RXF 393 renal; 10 µM unless noted 117% and 118% | SF-268 CNS; 10 µM unless noted 106% and 99.4% | SF-295 CNS; 10 µM unless noted 95.4% and 121% | SF-539 CNS; 10 µM unless noted 104% and 98.1% | UACC-257 melanoma; 10 µM unless noted 108% and 91.7% | M14 melanoma; 10 µM unless noted 98.6% and 108%

O=[N+]([O-])c1ccc(N/N=C\c2cc(Br)ccc2O)nc1
inactive: NCI-H23 lung; 10 µM unless noted 20.7% and 14.2% | NCI-H226 lung; 10 µM unless noted 91.4% and 55.4% | HOP-62 NSCLC; 10 µM unless noted 12.2% and 34.9% | HOP-92 NSCLC; 10 µM unless noted 37.9% | A549/ATCC NSCLC; 10 µM unless noted 21.4% | 786-0 renal; 10 µM unless noted 25.6% and 35% | COLO 205 colon; 10 µM unless noted 22.9% and 43.4% | DU-145 prostate; 10 µM unless noted 31.8% and 24.4% | MALME-3M melanoma; 10 µM unless noted 16.6% | MDA-MB-231 breast; 10 µM unless noted 11% and 24.3% | RXF 393 renal; 10 µM unless noted 44.2% and 48.2% | SF-268 CNS; 10 µM unless noted 22.3% and 19.7%
24.2% (inactive) and 8.6% (active): NCI-H322M lung; 10 µM unless noted
2.25% (active) and 13.7% (inactive): M14 melanoma; 10 µM unless noted
active: NCI-H460 lung; 10 µM unless noted 2.22% and 0.392% | NCI-H522 lung; 10 µM unless noted 6.57% and 7.63% | SF-295 CNS; 10 µM unless noted 6.95% and 7.63% | SF-539 CNS; 10 µM unless noted 8.15% and 9.56% | UACC-257 melanoma; 10 µM unless noted 9.18% and -3.76%
20.6% (inactive) and -3.71% (active): K-562 leukemia; 10 µM unless noted

CCCCCCCCCCCCCCCc1ccc(Cl)c(O)c1Cl (tested in a mixture with another compound)
inactive: NCI-H23 lung; 0.25 µM 19.1% | NCI-H23 lung; 10 µM 88.8% | NCI-H322M lung; 0.25 µM 61.5% | NCI-H322M lung; 10 µM 107% | HOP-62 NSCLC; 0.25 µM 19% | HOP-62 NSCLC; 10 µM 97.5% | NCI-H460 lung; 10 µM 104% | HOP-92 NSCLC; 0.25 µM 17.5% | HOP-92 NSCLC; 10 µM 105% | NCI-H522 lung; 0.25 µM 12.1% | NCI-H522 lung; 10 µM 83.1% | A549/ATCC NSCLC; 0.25 µM 38.5% | A549/ATCC NSCLC; 10 µM 71.9% | 786-0 renal; 0.25 µM 15.6% | 786-0 renal; 10 µM 107% | COLO 205 colon; 0.25 µM 49.3% | COLO 205 colon; 10 µM 114% | DU-145 prostate; 0.25 µM 18.4% | DU-145 prostate; 10 µM 106% | K-562 leukemia; 0.25 µM 30.5% | K-562 leukemia; 10 µM 92.3% | MALME-3M melanoma; 0.25 µM 22.7% | MALME-3M melanoma; 10 µM 100% | MDA-MB-231 breast; 0.25 µM 59.1% | MDA-MB-231 breast; 10 µM 97.9% | RXF 393 renal; 0.25 µM 60.3% | RXF 393 renal; 10 µM 106% | SF-268 CNS; 0.25 µM 31.4% | SF-268 CNS; 10 µM 94.9% | SF-295 CNS; 0.25 µM 29.1% | SF-295 CNS; 10 µM 109% | SF-539 CNS; 0.25 µM 15.9% | SF-539 CNS; 10 µM 103% | UACC-257 melanoma; 0.25 µM 52.1% | UACC-257 melanoma; 10 µM 80.7% | M14 melanoma; 0.25 µM 41% | M14 melanoma; 10 µM 92.2%
active: NCI-H460 lung; 0.25 µM 5.78%

CNC(=O)c1ccc(C)c(-n2c(C)cc(OCc3ccc(F)cc3F)c(Br)c2=O)c1
inactive: NCI-H23 lung; 10 µM unless noted 66% and 74.1% | NCI-H226 lung; 10 µM unless noted 67.2% and 64.6% | NCI-H322M lung; 10 µM unless noted 86.3% and 92.8% | HOP-62 NSCLC; 10 µM unless noted 69.8% and 89% | NCI-H460 lung; 10 µM unless noted 80.3% and 97.2% | HOP-92 NSCLC; 10 µM unless noted 64.3% and 90.9% | NCI-H522 lung; 10 µM unless noted 52.3% and 47.1% | A549/ATCC NSCLC; 10 µM unless noted 63.4% and 63.2% | 786-0 renal; 10 µM unless noted 85.9% and 84.2% | COLO 205 colon; 10 µM unless noted 61% and 91.8% | DU-145 prostate; 10 µM unless noted 91.6% and 95.9% | K-562 leukemia; 10 µM unless noted 43% and 80.7% | MALME-3M melanoma; 10 µM unless noted 98.9% and 95.9% | MDA-MB-231 breast; 10 µM unless noted 88.8% and 93.1% | RXF 393 renal; 10 µM unless noted 87.7% | SF-268 CNS; 10 µM unless noted 81.6% and 84.2% | SF-295 CNS; 10 µM unless noted 68.9% and 78.3% | SF-539 CNS; 10 µM unless noted 89.5% and 88.2% | UACC-257 melanoma; 10 µM unless noted 70.5% | M14 melanoma; 10 µM unless noted 76.6% and 98.4%

CNC(=O)c1cc(Oc2ccc(CC(=O)Nc3cc(C(C)(C)C)nn3C)cc2)ccn1
inactive: NCI-H23 lung; 1 µM 50% | NCI-H23 lung; 10 µM 49% | NCI-H23 lung; 30 µM 48.9% | NCI-H226 lung; 10 µM 61.6% | NCI-H226 lung; 30 µM 49.4% | NCI-H322M lung; 1 µM 92.5% | NCI-H322M lung; 10 µM 93.4% | NCI-H322M lung; 30 µM 105% | HOP-62 NSCLC; 1 µM 55% | HOP-62 NSCLC; 10 µM 77.6% | HOP-62 NSCLC; 30 µM 75.1% | NCI-H460 lung; 1 µM 79.4% | NCI-H460 lung; 10 µM 66.7% | NCI-H460 lung; 30 µM 80.7% | HOP-92 NSCLC; 1 µM 74.7% | HOP-92 NSCLC; 10 µM 93.5% | HOP-92 NSCLC; 30 µM 92.6% | NCI-H522 lung; 1 µM 74.3% | NCI-H522 lung; 10 µM 54.9% | NCI-H522 lung; 30 µM 71.7% | A549/ATCC NSCLC; 1 µM 71.2% | A549/ATCC NSCLC; 10 µM 67.2% | A549/ATCC NSCLC; 30 µM 80.8% | 786-0 renal; 1 µM 90.7% | 786-0 renal; 10 µM 100% | 786-0 renal; 30 µM 93.8% | COLO 205 colon; 10 µM 77.1% | COLO 205 colon; 30 µM 91.2% | DU-145 prostate; 1 µM 91.6% | DU-145 prostate; 10 µM 76.3% | DU-145 prostate; 30 µM 103% | K-562 leukemia; 1 µM 41.9% | K-562 leukemia; 10 µM 33.9% | K-562 leukemia; 30 µM 28.3% | MALME-3M melanoma; 1 µM 60.5% | MALME-3M melanoma; 10 µM 61.4% | MALME-3M melanoma; 30 µM 66% | MDA-MB-231 breast; 1 µM 78.6% | MDA-MB-231 breast; 10 µM 69.1% | MDA-MB-231 breast; 30 µM 71.9% | RXF 393 renal; 1 µM 98.3% | RXF 393 renal; 10 µM 79.9% | SF-268 CNS; 1 µM 86.9% | SF-268 CNS; 10 µM 70.9% | SF-268 CNS; 30 µM 98.7% | SF-295 CNS; 1 µM 58.1% | SF-295 CNS; 10 µM 37.1% | SF-295 CNS; 30 µM 33.9% | SF-539 CNS; 1 µM 67.1% | SF-539 CNS; 10 µM 66.7% | SF-539 CNS; 30 µM 69.2% | UACC-257 melanoma; 1 µM 60.5% | UACC-257 melanoma; 10 µM 55.7% | UACC-257 melanoma; 30 µM 47.7% | M14 melanoma; 1 µM 96.5% | M14 melanoma; 10 µM 88%
